# Results published in PubChem BioAssay.
# Activity calls are given as the source filed them. Unless noted, how the calls were made is not given here.
# Tests used:
# [1] = A549 cell viability effects, profiling panel, calcein-AM fluorescence, 48 h, basal (AID 1162); details: higher = more signal; further: test concentration not given here
# [2] = adipocyte viability effects, profiling panel, cell-based, 3T3-L1 adipocytes, calcein-AM fluorescence, 48 h, basal (AID 1163); details: 3T3-L1 adipocytes viability, higher = more signal; further: test concentration not given here
# [3] = HepG2 cell viability effects, profiling panel, calcein-AM fluorescence, 48 h, basal (AID 1164); details: higher = more signal; further: test concentration not given here
# [4] = MM1S cell viability effects, profiling panel, calcein-AM fluorescence, 48 h, basal (AID 1165); details: higher = more signal;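 further: viability of MM1S multiple myeloma cells under basal unstimulated conditions; test concentration not given here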
# [5] = basal RPMI8226 viability, no added stimulus, profiling panel, cell-based, calcein-AM fluorescence, 48 h, PK04 Diversity Set (AID 1166); details: RPMI8226 myeloma viability, higher = more signal;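 further: cells grown under basal conditions without added stimulus; test concentration not given here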
# [6] = basal HepG2 mitochondrial membrane potential changes, profiling panel, cell-based, JC-1 fluorescence, 24 h, 100 nL compound (AID 1167); details: higher = more signal; further: test concentration not given here
# [7] = basal 3T3-L1 adipocyte mitochondrial potential changes, profiling panel, cell-based, JC-1 fluorescence, 3T3-L1 adipocytes, 24 h, 100 nL compound (AID 1168); details: JC-1 mitochondrial fluorescence, higher = more signal, called active from +8 up or from −8 down; further: test concentration not given here
# [8] = basal RPMI8226 mitochondrial membrane potential changes, profiling panel, cell-based, JC-1 fluorescence, 24 h, 100 nL compound (AID 1169); details: RPMI8226 myeloma, JC-1 mitochondrial potential fluorescence, higher = more signal; further: test concentration not given here
# [9] = basal MM1S mitochondrial membrane potential changes, profiling panel, cell-based, JC-1 fluorescence, 24 h, 100 nL compound (AID 1170); details: higher = more signal; further: test concentration not given here
# [10] = A549 lung cancer cell viability effects, profiling panel, resazurin fluorescence, 24 h, PK04 Diversity Set (AID 1171); details: higher = more signal, called active from +8 up or from −8 down; further: test concentration not given here
# [11] = HepG2 liver cancer cell viability effects, profiling panel, resazurin fluorescence, 24 h, PK04 Diversity Set (AID 1172); details: higher = more signal; further: test concentration not given here
# [12] = basal S. cerevisiae growth modulation, no modifier, primary screen, OD600, strain BY4716, 24 h, basal condition (AID 1173); details: OD600, 24 h, higher = more signal, called active from +8 up or from −8 down
# [13] = MM1S myeloma cell viability, profiling panel, resazurin fluorescence, basal, 24 h, PK04 Diversity Set (AID 1174); details: higher = more signal, called active from +8 up or from −8 down;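 further: MM1S multiple myeloma cell line; test concentration not given here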
# [14] = target: Dihydroorotate dehydrogenase (quinone), mitochondrial (Plasmodium falciparum (isolate 3D7)) (UniProt Q08210); assay: PfDHODH enzyme inhibitors, primary screen, biochemical, C-terminal His tag, absorbance 600 nm (AID 1175); details: DCIP absorbance 600 nm, higher = more signal, called active from +8 up or from −8 down;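 further: recombinant parasite enzyme with a five histidine tag at its C terminus; test concentration not given here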
# [15] = P. aeruginosa biofilm formation inhibitors, primary screen, strain PAO1, LB-PBS medium, absorbance 600 nm (AID 1176); further: test concentration not given here; details: P. aeruginosa PAO1 growth/biofilm, A600, 12 h; higher = more signal
# [16] = S. cerevisiae RM11-1a growth modifiers, primary screen, strain RM11-1a, OD600, basal, 24 h (AID 1177); details: OD600, 24 h, higher = more signal, called active from +8 up or from −8 down;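 further: cultures grown under basal conditions with no added stressor; test concentration not given here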
# [17] = E. coli acrAB mutant growth effects, primary screen, E. coli filamentation inducers, strain DRC39, OD650, 24 h (AID 1178); details: higher = more signal, called active from +8 up or from −8 down;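 further: growth measured as culture turbidity by optical density at 650 nm; test concentration not given here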
# [18] = E. coli acrAB mutant growth effects, primary screen, E. coli filamentation inducers, strain DRC39, OD650, 48 h (AID 1179);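 further: screen aims at cell division blockers that make cells filament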; details: E. coli DRC39 delta-acrAB growth, higher = more signal, called active from +8 up or from −8 down
# [19] = RPMI8226 myeloma cell viability, profiling panel, resazurin fluorescence, basal, 24 h, PK04 Diversity Set (AID 1180); details: higher = more signal;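 further: RPMI8826 multiple myeloma cell line at 5000 cells per well; test concentration not given here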
# [20] = target: E3 ubiquitin-protein ligase XIAP (Homo sapiens) (UniProt P98170); assay: XIAP binders, primary screen, biophysical, small-molecule microarray, fluorescence 635 nm (AID 1181); details: small-molecule microarray binding, higher = more signal;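 further: score merges 667 nm emission and signal to noise over triplicate slides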
# Sequence of E3 ubiquitin-protein ligase XIAP (Homo sapiens) (P98170 whole entry, looked up): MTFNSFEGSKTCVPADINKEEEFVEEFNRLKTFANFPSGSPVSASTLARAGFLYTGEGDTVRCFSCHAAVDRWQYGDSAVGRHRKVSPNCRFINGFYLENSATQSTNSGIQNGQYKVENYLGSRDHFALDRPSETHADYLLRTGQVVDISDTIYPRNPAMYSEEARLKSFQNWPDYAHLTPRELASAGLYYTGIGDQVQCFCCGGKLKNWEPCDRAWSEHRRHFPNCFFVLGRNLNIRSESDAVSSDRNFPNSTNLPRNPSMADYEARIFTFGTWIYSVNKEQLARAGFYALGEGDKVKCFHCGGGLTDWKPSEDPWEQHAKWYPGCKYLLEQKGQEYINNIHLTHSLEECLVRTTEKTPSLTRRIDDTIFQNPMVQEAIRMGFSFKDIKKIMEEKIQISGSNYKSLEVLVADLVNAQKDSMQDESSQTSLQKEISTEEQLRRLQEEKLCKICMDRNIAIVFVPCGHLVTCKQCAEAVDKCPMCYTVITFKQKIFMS
# Sequence of Dihydroorotate dehydrogenase (quinone), mitochondrial (Plasmodium falciparum (isolate 3D7)) (Q08210 whole entry, looked up): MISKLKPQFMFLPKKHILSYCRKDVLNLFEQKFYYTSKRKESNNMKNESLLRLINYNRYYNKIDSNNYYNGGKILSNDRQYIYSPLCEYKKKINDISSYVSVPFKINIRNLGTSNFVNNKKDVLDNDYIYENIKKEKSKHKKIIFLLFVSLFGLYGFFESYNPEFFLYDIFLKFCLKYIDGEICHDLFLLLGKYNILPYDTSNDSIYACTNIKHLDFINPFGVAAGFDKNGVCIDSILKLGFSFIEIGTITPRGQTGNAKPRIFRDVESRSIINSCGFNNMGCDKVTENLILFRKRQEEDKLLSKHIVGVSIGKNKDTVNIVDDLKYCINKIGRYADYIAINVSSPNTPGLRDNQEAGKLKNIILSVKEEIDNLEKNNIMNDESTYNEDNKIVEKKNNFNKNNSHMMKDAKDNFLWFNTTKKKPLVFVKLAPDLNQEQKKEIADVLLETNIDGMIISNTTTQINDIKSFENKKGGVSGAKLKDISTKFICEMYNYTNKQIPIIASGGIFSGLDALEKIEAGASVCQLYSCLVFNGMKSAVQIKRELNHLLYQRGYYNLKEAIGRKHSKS
Compound,z-score [1],z-score [2],z-score [3],z-score [4],z-score [5],z-score [6],z-score [7],z-score [8],z-score [9],z-score [10],z-score [11],z-score [12],z-score [13],composite z-score [14],z-score [15],z-score [16],z-score [17],z-score [18],z-score [19],composite z-score [20]
COC(=O)[C@@]1(Cc2ccccc2N=[N+]=[N-])N=C(c2ccc(OCCCO)cc2)O[C@H]1c1ccccc1N=[N+]=[N-],-1.53,0.342,-5.52,-3.65,-4.04,-1.63,-0.0913 (inactive),-1.13,-2.92,-2.94 (inactive),-4.43,-0.596 (inactive),-8.41 (active),-0.071 (inactive),0.715 (inactive),0.897 (inactive),2.12 (inactive),1.91 (inactive),-6.83,0.0296
C=CC1c2cc(O)c(OC)cc2CCN1Cc1cc2c(cc1Br)OCO2 (stereo not given),-3.63,1.28,-4.07,-3.17,-4.57,-2.98,-0.196 (inactive),-0.743,-0.348,-1.67 (inactive),-1.95,-12.5 (active),-2.21 (inactive),-7.6 (inactive),-0.0065 (inactive),-2.09 (inactive),-0.929 (inactive),-1.69 (inactive),-2.82,-0.0525
COC(=O)[C@@]1(Cc2ccc(OC)cc2)[C@H]2c3cc(C(=O)N(C)C)n(Cc4ccc(Cl)c(C(F)(F)F)c4)c3C[C@H]2CN1C(=O)c1ccccc1,-0.585,-0.88,-0.585,-1.93,-2.39,0.765,-0.938 (inactive),-0.652,-1.69,-1.83 (inactive),-1.21,1.86 (inactive),-2.74 (inactive),0.381 (inactive),0.812 (inactive),0.673 (inactive),-0.505 (inactive),-0.0176 (inactive),-2.7,0.216
COc1ccc([Si](C)(C)[C@@H]2[C@@H](CC(=O)N(CCO)Cc3ccccc3)O[C@]3(C(=O)N(Cc4cccc(N5C(=O)c6cccc7cccc5c67)c4)c4ccccc43)[C@H]2C)cc1,-1.32,1.43,-1.12,-1.48,-3.72,0.641,2.03 (inactive),-1.02,-1.4,-0.999 (inactive),-0.47,-0.304 (inactive),-1.6 (inactive),-1.29 (inactive),1.25 (inactive),0.323 (inactive),1.75 (inactive),1.51 (inactive),-1.27,-0.124
CC(=O)NCCCC[C@@H]1NC(=O)[C@H]2C[C@@H](C(=O)NCCCC[N+](C)(C)C)[C@@H](c3cccc(OCCO)c3)N2C1=O,-0.443,0.247,-0.641,-1.7,0.206,0.105,0.169 (inactive),-0.336,1.03,-0.549 (inactive),-0.704,0.294 (inactive),0.785 (inactive),-30.8 (active),0.45 (inactive),-0.724 (inactive),0.417 (inactive),-0.369 (inactive),0.228,0.0223
Cc1ccc(S[C@]2(C(=O)NCCCN(C)C)CC(=O)N(C3CCCCC3)[C@@H]2c2ccc(CO)cc2)cc1,0.242,-0.148,-0.0685,-1.96,-0.0053,1.53,-0.112 (inactive),-0.151,-0.528,1.06 (inactive),-0.0347,0.0406 (inactive),0.118 (inactive),0.193 (inactive),0.236 (inactive),1.21 (inactive),0.425 (inactive),0.509 (inactive),-0.0763,-0.0374
COc1ccc([Si](C)(C)[C@@H]2[C@@H](CC(=O)N3Cc4ccccc4C[C@H]3CO)O[C@]3(C(=O)N(C)c4ccccc43)[C@H]2C)cc1,-2.16,0.0677,-4.12,-2.66,-4.4,-0.682,1.08 (inactive),-1.14,-2.28,-1.42 (inactive),-1.35,-2.33 (inactive),-2.97 (inactive),0.0586 (inactive),1.81 (inactive),1.87 (inactive),1.21 (inactive),0.403 (inactive),-4.65,-0.0095
COc1ccc(NC(=O)O[C@H]2[C@H](OC(=O)Nc3ccccc3)[C@@H](OC(=O)Nc3ccccc3)[C@@H](OC)O[C@@H]2CO)cc1,-1.42,0.635,-1.17,-1.18,-2.26,-0.107,-0.261 (inactive),-0.765,-1.06,-2.97 (inactive),-1.58,0.559 (inactive),-2.86 (inactive),1.1 (inactive),0.304 (inactive),2.89 (inactive),0.717 (inactive),-0.141 (inactive),-1.61,0.131
CCC[C@@H]1C[C@@]1(CCC)[C@@H](NC(=O)OCc1ccccc1)c1ccc(-c2ccccc2)cc1,-1.15,-1.15,0.0422,-0.625,-1.43,-0.862,0.258 (inactive),-0.325,-1.19,2.39 (inactive),2.43,-2.75 (inactive),0.879 (inactive),-0.251 (inactive),0.191 (inactive),0.259 (inactive),0.358 (inactive),0.492 (inactive),1.72,-0.0669
